Data taken from ChEMBL document CHEMBL1961873, “Compounds: GSK PKIS; Assays: Nanosyn kinase panel” (2012).

Columns and labels:
[1] = system: Epidermal growth factor receptor (Homo sapiens), P00533 [T790M]; conditions: at 1 µM
[2] = system: Epidermal growth factor receptor (Homo sapiens), P00533 [L858R,T790M]; conditions: at 0.1 µM
[3] = system: Epidermal growth factor receptor (Homo sapiens), P00533 [L858R,T790M]; conditions: at 1 µM
[4] = target: Ephrin type-A receptor 2 (Homo sapiens) (UniProt P29317); conditions: at 0.1 µM
[5] = target: Ephrin type-A receptor 2 (Homo sapiens) (UniProt P29317); conditions: at 1 µM
[6] = target: T1, Ephrin type-A receptor 3 (Homo sapiens) (UniProt P29320); conditions: at 0.1 µM
T1 sequence (whole entry): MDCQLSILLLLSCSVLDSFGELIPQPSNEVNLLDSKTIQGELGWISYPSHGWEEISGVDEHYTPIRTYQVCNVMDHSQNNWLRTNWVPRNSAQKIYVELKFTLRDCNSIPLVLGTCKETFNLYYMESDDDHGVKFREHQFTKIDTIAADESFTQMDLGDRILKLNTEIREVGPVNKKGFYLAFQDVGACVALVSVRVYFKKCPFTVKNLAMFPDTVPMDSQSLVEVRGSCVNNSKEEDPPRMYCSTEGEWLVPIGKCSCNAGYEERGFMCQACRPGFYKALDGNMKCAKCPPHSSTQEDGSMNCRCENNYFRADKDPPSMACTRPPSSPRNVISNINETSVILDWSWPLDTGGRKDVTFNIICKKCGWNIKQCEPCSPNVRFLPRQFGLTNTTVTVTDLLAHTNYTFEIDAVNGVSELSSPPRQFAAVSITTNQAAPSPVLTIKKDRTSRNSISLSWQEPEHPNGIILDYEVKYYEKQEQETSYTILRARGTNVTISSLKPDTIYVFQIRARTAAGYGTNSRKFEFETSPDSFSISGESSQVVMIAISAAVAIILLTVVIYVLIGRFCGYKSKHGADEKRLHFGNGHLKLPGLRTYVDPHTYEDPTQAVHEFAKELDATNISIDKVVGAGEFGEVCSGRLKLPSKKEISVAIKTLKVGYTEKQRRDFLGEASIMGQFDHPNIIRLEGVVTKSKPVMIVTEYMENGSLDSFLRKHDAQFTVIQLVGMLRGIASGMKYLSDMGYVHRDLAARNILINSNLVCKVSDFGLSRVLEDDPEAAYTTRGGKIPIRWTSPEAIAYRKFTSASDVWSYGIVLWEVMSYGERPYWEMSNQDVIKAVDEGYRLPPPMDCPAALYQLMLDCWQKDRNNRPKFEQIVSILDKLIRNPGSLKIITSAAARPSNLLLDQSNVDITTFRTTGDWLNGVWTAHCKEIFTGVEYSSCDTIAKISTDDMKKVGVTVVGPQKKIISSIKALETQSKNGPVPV

[7] = target: T1, Ephrin type-A receptor 3 (Homo sapiens); conditions: at 1 µM
[8] = target: Ephrin type-A receptor 4 (Homo sapiens) (UniProt P54764); conditions: at 0.1 µM
[9] = target: Ephrin type-A receptor 4 (Homo sapiens) (UniProt P54764); conditions: at 1 µM
[10] = target: T2, Ephrin type-B receptor 2 (Homo sapiens) (UniProt P29323); conditions: at 0.1 µM
T2 sequence (whole entry): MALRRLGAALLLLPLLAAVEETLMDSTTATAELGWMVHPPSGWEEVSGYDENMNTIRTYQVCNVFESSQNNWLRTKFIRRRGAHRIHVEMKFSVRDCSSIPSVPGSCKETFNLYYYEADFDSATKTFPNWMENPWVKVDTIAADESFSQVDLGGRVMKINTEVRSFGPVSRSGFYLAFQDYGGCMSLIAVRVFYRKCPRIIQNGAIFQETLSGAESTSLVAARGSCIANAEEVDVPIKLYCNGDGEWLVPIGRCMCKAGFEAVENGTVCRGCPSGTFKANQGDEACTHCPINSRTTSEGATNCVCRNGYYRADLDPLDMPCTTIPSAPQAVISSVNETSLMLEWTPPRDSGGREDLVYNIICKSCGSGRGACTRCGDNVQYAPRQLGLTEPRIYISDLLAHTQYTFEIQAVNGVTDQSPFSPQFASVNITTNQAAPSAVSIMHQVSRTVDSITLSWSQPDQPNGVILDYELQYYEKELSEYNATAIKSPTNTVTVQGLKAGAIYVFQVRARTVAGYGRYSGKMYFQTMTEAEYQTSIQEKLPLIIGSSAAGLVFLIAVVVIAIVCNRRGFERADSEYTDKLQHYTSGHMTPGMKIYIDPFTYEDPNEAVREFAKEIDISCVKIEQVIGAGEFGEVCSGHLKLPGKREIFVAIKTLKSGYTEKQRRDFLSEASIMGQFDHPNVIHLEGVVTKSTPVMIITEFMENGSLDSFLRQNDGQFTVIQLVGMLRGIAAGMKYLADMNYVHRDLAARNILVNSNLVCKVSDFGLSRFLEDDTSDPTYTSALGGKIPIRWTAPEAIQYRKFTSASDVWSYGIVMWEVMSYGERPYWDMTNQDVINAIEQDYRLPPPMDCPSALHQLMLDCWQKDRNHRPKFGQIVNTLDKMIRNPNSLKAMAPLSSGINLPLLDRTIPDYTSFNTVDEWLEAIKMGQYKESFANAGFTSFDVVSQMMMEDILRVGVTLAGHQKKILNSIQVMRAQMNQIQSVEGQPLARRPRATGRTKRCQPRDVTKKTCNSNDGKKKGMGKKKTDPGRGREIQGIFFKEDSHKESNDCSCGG

[11] = target: T2, Ephrin type-B receptor 2 (Homo sapiens); conditions: at 1 µM
[12] = target: T3, Ephrin type-B receptor 3 (Homo sapiens) (UniProt P54753); conditions: at 0.1 µM
T3 sequence (whole entry): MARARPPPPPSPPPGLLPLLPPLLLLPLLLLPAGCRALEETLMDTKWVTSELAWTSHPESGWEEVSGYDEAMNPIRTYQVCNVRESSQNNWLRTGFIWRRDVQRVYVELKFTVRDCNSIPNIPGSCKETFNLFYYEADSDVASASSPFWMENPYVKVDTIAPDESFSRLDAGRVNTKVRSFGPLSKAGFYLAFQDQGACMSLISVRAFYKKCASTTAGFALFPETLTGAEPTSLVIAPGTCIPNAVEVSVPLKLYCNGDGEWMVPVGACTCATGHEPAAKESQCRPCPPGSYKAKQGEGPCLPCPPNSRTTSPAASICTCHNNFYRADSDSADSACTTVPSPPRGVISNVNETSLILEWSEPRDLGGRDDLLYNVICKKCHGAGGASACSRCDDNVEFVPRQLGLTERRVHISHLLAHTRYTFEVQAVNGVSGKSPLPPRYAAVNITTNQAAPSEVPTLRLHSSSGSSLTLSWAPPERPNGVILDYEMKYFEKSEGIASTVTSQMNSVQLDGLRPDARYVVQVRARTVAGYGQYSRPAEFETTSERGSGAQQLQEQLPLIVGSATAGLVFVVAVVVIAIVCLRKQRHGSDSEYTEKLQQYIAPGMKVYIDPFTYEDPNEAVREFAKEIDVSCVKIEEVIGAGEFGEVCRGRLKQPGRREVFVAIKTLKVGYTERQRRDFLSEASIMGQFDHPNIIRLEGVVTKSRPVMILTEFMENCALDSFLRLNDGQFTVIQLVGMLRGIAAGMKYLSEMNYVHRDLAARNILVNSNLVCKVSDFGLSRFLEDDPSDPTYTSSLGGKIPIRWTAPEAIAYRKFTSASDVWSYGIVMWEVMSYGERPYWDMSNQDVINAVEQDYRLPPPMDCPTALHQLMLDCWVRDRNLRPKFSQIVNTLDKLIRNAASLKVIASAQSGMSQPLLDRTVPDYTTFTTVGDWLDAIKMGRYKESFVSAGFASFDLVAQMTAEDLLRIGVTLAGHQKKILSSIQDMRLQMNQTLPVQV

[13] = target: T3, Ephrin type-B receptor 3 (Homo sapiens); conditions: at 1 µM
[14] = target: T4, Ephrin type-B receptor 4 (Homo sapiens) (UniProt P54760); conditions: at 0.1 µM
T4 sequence (whole entry): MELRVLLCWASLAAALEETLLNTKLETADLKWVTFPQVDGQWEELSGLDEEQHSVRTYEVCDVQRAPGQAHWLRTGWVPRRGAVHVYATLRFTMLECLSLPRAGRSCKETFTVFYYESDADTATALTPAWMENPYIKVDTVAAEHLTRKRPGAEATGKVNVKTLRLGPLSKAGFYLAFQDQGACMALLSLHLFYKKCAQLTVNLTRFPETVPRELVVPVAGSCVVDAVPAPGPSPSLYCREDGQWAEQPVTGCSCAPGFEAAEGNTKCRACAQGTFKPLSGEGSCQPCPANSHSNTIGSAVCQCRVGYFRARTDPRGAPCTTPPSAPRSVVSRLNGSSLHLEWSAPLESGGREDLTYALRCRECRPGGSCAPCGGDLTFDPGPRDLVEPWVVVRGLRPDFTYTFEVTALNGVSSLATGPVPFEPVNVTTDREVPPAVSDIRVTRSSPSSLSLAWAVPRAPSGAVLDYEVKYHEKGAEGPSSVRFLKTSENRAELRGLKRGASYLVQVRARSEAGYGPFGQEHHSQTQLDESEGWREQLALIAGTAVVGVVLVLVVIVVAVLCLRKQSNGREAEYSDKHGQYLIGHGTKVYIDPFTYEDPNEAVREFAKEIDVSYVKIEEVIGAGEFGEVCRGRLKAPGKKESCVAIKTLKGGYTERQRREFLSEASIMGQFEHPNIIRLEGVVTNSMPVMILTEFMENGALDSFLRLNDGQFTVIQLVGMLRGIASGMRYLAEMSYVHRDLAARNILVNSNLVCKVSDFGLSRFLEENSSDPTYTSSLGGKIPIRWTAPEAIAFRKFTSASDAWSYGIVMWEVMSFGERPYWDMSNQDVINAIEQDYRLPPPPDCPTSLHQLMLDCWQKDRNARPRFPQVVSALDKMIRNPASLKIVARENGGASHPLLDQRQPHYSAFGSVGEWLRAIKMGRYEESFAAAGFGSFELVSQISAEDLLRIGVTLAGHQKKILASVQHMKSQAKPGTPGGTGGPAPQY

[15] = target: T4, Ephrin type-B receptor 4 (Homo sapiens); conditions: at 1 µM
[16] = target: Receptor tyrosine-protein kinase erbB-2 (Homo sapiens) (UniProt P04626); conditions: at 0.1 µM
Chain of Receptor tyrosine-protein kinase erbB-2 (Homo sapiens) (P04626 whole entry): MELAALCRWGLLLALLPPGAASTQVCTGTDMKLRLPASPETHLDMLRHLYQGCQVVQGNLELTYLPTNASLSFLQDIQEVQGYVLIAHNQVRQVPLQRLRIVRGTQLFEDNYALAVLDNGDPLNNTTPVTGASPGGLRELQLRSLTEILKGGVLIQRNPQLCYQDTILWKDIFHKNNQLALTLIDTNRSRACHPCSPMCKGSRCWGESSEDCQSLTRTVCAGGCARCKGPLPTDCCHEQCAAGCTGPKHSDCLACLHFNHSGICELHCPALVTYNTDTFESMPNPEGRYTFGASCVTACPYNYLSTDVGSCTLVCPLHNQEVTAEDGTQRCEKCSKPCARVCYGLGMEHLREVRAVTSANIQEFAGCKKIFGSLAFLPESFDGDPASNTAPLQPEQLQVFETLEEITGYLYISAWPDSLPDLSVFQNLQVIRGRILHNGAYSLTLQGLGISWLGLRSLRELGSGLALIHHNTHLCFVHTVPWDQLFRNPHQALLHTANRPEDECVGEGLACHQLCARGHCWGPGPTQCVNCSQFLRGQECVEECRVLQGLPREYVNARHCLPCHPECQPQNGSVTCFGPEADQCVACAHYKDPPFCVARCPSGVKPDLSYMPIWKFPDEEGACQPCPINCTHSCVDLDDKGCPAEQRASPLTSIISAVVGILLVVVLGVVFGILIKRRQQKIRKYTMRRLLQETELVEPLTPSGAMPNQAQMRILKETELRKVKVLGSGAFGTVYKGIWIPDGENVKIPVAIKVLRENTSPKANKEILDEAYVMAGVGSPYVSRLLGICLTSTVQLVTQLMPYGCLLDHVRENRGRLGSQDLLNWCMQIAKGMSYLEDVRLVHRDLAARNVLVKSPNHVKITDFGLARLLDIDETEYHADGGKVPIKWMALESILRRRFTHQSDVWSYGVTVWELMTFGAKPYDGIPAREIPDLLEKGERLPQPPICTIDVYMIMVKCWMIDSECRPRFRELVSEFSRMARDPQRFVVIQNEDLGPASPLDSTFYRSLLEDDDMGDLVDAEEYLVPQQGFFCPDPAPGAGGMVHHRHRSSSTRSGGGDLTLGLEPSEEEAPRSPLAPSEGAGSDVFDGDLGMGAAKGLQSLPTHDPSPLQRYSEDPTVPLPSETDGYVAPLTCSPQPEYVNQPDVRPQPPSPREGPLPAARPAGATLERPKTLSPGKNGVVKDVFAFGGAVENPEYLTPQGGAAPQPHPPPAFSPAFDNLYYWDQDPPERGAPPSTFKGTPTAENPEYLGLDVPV

[17] = target: Receptor tyrosine-protein kinase erbB-2 (Homo sapiens) (UniProt P04626); conditions: at 1 µM
[18] = target: Receptor tyrosine-protein kinase erbB-4 (Homo sapiens) (UniProt Q15303); conditions: at 0.1 µM
[19] = target: Receptor tyrosine-protein kinase erbB-4 (Homo sapiens) (UniProt Q15303); conditions: at 1 µM
[20] = target: Tyrosine-protein kinase Fer (Homo sapiens) (UniProt P16591); conditions: at 0.1 µM;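 further: reported figures are averaged percent inhibition of FER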
Chain of Tyrosine-protein kinase Fer (Homo sapiens) (P16591 whole entry, looked up): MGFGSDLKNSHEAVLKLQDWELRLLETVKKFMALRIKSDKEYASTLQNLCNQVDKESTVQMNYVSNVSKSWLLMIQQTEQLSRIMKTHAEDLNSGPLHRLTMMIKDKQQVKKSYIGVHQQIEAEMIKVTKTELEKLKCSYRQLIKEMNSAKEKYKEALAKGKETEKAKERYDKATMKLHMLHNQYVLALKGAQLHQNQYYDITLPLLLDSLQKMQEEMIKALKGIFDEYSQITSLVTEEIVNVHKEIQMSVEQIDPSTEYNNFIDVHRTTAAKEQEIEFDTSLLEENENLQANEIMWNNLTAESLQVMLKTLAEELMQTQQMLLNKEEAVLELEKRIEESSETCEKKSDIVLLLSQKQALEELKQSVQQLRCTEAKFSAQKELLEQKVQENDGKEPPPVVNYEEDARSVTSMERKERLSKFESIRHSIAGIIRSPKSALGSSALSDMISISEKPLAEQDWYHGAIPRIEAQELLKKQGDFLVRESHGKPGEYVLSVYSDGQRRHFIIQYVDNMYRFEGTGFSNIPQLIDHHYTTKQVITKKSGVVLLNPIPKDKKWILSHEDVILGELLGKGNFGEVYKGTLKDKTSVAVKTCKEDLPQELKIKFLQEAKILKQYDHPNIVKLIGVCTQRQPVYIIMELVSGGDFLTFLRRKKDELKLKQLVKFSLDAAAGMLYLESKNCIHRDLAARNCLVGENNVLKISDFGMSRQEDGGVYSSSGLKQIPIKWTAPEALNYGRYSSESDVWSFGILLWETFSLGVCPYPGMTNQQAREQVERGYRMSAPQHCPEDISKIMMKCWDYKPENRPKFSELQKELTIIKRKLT

Chain of Epidermal growth factor receptor (Homo sapiens), P00533 [L858R,T790M] (P00533 whole entry T790M/L858R, looked up): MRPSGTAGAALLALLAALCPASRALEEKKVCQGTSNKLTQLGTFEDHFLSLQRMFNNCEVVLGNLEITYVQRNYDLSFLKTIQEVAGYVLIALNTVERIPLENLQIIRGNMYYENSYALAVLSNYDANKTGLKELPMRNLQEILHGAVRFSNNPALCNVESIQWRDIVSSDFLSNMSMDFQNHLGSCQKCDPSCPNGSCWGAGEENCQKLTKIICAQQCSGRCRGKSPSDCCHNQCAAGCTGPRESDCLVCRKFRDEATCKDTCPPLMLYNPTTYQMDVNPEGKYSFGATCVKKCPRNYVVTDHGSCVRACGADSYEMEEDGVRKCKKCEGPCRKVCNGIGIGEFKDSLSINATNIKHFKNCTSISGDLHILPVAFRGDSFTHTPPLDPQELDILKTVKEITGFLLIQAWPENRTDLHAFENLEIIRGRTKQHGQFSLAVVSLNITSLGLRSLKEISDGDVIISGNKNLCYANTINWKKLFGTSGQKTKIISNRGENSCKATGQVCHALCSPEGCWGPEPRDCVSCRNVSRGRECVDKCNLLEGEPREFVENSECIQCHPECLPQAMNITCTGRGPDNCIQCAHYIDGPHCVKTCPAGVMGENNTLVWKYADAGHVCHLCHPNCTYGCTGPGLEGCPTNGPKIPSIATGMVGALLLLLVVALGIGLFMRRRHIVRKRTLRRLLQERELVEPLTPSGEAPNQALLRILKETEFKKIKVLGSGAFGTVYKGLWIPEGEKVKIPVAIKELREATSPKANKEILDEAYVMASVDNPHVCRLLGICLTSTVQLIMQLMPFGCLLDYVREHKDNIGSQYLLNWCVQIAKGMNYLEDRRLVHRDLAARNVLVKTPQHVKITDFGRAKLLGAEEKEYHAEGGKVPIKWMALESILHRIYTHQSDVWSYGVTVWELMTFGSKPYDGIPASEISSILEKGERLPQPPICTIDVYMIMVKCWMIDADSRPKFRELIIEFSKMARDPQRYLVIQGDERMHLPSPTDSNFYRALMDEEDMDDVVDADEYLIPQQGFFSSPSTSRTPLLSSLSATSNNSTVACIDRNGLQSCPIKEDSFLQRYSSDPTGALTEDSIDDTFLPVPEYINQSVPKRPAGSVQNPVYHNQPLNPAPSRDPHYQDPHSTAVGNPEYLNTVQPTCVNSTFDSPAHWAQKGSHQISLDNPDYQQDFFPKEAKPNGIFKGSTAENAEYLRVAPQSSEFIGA
Chain of Epidermal growth factor receptor (Homo sapiens), P00533 [T790M] (P00533 whole entry T790M): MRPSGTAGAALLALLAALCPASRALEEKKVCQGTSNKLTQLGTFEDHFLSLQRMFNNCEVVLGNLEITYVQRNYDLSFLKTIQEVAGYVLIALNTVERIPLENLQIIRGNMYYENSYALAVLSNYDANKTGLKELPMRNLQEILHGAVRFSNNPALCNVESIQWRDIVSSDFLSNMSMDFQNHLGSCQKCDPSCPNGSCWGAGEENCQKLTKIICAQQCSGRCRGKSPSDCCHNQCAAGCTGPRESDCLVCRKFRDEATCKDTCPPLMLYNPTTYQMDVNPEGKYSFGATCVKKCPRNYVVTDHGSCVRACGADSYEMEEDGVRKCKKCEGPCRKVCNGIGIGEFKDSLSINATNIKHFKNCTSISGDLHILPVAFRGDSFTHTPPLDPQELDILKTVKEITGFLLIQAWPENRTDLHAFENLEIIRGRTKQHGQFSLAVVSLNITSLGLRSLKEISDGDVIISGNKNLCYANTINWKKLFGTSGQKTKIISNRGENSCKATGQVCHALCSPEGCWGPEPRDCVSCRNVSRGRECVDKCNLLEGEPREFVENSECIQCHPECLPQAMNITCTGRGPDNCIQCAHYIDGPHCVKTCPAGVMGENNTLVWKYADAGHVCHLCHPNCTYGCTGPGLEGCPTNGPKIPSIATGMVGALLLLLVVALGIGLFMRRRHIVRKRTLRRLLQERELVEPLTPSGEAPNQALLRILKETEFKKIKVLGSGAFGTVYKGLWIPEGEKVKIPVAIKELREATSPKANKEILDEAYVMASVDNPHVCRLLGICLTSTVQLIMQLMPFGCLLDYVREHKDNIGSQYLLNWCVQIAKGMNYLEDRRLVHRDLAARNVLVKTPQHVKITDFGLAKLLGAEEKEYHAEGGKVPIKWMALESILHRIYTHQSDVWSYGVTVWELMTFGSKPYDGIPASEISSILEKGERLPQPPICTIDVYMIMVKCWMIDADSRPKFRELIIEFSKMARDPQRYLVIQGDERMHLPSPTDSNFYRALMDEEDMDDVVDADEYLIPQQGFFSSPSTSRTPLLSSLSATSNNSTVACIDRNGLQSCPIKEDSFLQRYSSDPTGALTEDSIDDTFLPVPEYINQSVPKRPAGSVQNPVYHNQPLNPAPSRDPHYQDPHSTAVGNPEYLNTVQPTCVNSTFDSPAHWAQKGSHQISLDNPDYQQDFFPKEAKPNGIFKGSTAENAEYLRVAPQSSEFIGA

SMILES: COc1cc2ncnc(Nc3ccc4c(cnn4Cc4ccccc4)c3)c2cc1OC
- inhibition [1]: 36.2%
- inhibition [2]: 1.03%
- inhibition [3]: 3.09%
- inhibition [4]: -2.8%
- inhibition [5]: -2.26%
- inhibition [6]: 1.64%
- inhibition [7]: 2.12%
- inhibition [8]: 4.83%
- inhibition [9]: 6.82%
- inhibition [10]: 4.85%
- inhibition [11]: 7.52%
- inhibition [12]: 2.93%
- inhibition [13]: 4.39%
- inhibition [14]: 1.36%
- inhibition [15]: 2.63%
- inhibition [16]: 32.4%
- inhibition [17]: 83%
- inhibition [18]: 83.7%
- inhibition [19]: 94%
- inhibition [20]: 0.84%

SMILES: CCCN1CCCC(c2ccc(Nc3nc(Nc4cc(F)ccc4C(N)=O)c4cc[nH]c4n3)c(OC)c2)C1 (stereo unspecified)
- inhibition [1]: 79.3%
- inhibition [2]: 55.5%
- inhibition [3]: 85.6%
- inhibition [4]: -1.17%
- inhibition [5]: -1.1%
- inhibition [6]: 3.86%
- inhibition [7]: 4.27%
- inhibition [8]: 8.97%
- inhibition [9]: 4.53%
- inhibition [10]: 8.14%
- inhibition [11]: 15.8%
- inhibition [12]: 6.2%
- inhibition [13]: -1.82%
- inhibition [14]: 2.18%
- inhibition [15]: 4.67%
- inhibition [16]: 2.27%
- inhibition [17]: 3.37%
- inhibition [18]: 36.3%
- inhibition [19]: 75%
- inhibition [20]: 77.5%

SMILES: NS(=O)(=O)c1ccc(N/N=C2\C(=O)Nc3ccc(Cl)cc32)cc1
- inhibition [1]: 4.35%
- inhibition [2]: -0.89%
- inhibition [3]: 2.78%
- inhibition [4]: 1.86%
- inhibition [5]: 1.3%
- inhibition [6]: 4.83%
- inhibition [7]: 4.35%
- inhibition [8]: 7.66%
- inhibition [9]: 12.2%
- inhibition [10]: 3.99%
- inhibition [11]: 6.46%
- inhibition [12]: 3.51%
- inhibition [13]: 2.43%
- inhibition [14]: 1.05%
- inhibition [15]: 2.86%
- inhibition [16]: 2.29%
- inhibition [17]: 4.3%
- inhibition [18]: 4.78%
- inhibition [20]: 2.95%

SMILES: CN(C)C(=O)O[C@H]1CN[C@H](C#Cc2cc3ncnc(Nc4ccc(OCc5cccc(F)c5)c(Cl)c4)c3s2)C1
- inhibition [4]: -0.69%
- inhibition [5]: 0.86%
- inhibition [6]: 2.97%
- inhibition [7]: 4.79%
- inhibition [8]: 7.54%
- inhibition [9]: 8.32%
- inhibition [10]: 9.47%
- inhibition [11]: 14.1%
- inhibition [12]: 4.55%
- inhibition [13]: 5.69%
- inhibition [14]: 2.43%
- inhibition [15]: 3.92%
- inhibition [16]: 4%
- inhibition [17]: 50.4%
- inhibition [18]: 92.5%
- inhibition [19]: 120%
- inhibition [20]: 1.02%
